The source of these data is ChEMBL document CHEMBL3433997, “St. Jude Leishmania screening dataset” (2016).

The first assay deals with Solute carrier family 2, facilitated glucose transporter member 1 (Homo sapiens) (UniProt P11166). The assay is described as follows: ST_JUDE_LEISH: Cytotoxicity at 2uM final concentration against transgenic Leishmania Mexicana promastigotes LmGLUT1 that are glucose transport deficient and complemented with the human glucose transporter GLUT1. Activity is measured by DNA content using SYBR green in vitro. Type of assay: functional.
Chain of Solute carrier family 2, facilitated glucose transporter member 1 (Homo sapiens) (P11166 whole entry): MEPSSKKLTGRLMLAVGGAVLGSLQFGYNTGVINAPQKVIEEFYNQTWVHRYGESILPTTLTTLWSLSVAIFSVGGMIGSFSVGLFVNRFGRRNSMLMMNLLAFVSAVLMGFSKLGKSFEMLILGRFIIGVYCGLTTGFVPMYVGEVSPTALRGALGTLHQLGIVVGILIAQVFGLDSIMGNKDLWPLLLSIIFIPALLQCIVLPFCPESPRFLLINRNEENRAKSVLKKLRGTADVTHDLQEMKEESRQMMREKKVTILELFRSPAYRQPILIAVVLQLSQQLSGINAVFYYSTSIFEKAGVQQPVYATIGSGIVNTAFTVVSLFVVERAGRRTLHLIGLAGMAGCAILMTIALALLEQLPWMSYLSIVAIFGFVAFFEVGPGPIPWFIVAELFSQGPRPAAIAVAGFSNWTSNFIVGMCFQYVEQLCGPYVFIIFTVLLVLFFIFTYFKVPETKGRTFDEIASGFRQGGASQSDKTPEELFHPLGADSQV
The inhibition is the change of the read-out against control, counted positive when it falls. Consider `CC(C)(CNCc1ccc(C(F)(F)F)cc1)c1nc(-c2ccnc(N)n2)c(-c2ccc(Cl)c(O)c2)[nH]1`, for which the inhibition was 1.5%.

Consider `Cc1[nH]c(C)c(-c2ccc(-c3ccc(OC(F)(F)F)cc3)nc2)c(=O)c1Cl`, for which the inhibition was -0.94%.

`Cc1ccccc1Nc1nc(NCCc2ccccc2)nc2ccccc12`: the inhibition was found to be 49.2%.

Take `COc1ccc(C=NNc2ccnc3cc(F)c(C)cc23)c2ccccc12`: the inhibition came out at 8.78%.

As to `CCOC(=O)c1cn(CC)c2cc(N(C)CCc3ccc(OC)c(OC)c3)c(F)cc2c1=O`, the inhibition turned out to be 2.15%.

Take `COc1ccc(C)c(Nc2ccnc(Nc3cccc(-c4nc5ccccc5[nH]4)c3)n2)c1`: the inhibition turned out to be 3.82%.

With `COc1ccc2c(N/N=C/c3ccccc3[N+](=O)[O-])cc(C)nc2c1`, the inhibition was determined as 3.18%.

For `CC(C)CN1CCCN(Cc2cccc(NC(=O)c3cc4ccccc4s3)c2)CC1`, the inhibition was -0.04%.

In the case of `Cc1nc2nc(N)nc(N)c2c(C)c1Cc1ccc(Cl)cc1`, the inhibition worked out at 33.4%.

Turning to `Cc1cc(N2CCN(C)CC2)nc2ccc(NC(=O)c3cccc(N(C)C)c3)cc12`, the inhibition turned out to be 7.09%.

Turning to `c1ccc(-n2cncn2)cc1`, the inhibition came out at 0.46%.

Consider `OC(CNCc1ccccc1Oc1ccccc1)c1cccc(C(F)(F)F)c1` (stereo not drawn), for which the inhibition came out at 3.95%.

Regarding `O=S(=O)(NCCN1CCCC1)c1ccc(-c2ccc(CNCc3ccc(F)cc3)cc2)cc1`, the inhibition was determined as 7.2%.

With `Cc1ccc(-c2nnc3c4ccccc4c(C)nn23)cc1S(=O)(=O)N1CCN(CCO)CC1`, the inhibition was 0.38%.

As for `C=CCn1c(Sc2ccc(C#N)c([N+](=O)[O-])c2)nnc1-c1ccc(OC)cc1`, the inhibition was 4.25%.

For the compound `COc1ccc2c(=O)ccn(CCN3CCC(NCc4ccc5c(n4)NC(=O)CS5)CC3)c2c1`, the inhibition came to 3.6%.

Regarding `COc1cc2nc(NCc3cccc(CNC(=O)c4ccc(-c5ccc(C(C)=O)cc5)cc4)c3)nc(N)c2cc1OC`, the inhibition turned out to be 0.91%.

In the case of `Cc1cc(N[C@@H](CC(C)C)C(=O)NCCc2ccccc2)nc(NCC2CCCCC2)n1`, the inhibition is 6.58%.

For `COc1cc(OC)cc(-c2nn(-c3ccc([N+](=O)[O-])cc3Cl)c(=S)n2CC2CCCO2)c1` (stereo not drawn), the inhibition is 3.14%.

Turning to `Nc1ncnc2occ(-c3ccc(NC(=O)Nc4cc(C(F)(F)F)ccc4F)cc3)c12`, the inhibition came to 0.61%.

`COc1ccc(C(=O)C2CC2CN(C)CC(O)c2cc(C)c(OC)cc2C)cc1` (stereo not drawn): the inhibition was 8.26%.

With `O=c1cc(NCCCNC2CCCc3c2ccc2ccccc32)[nH]c2ccccc12` (stereo not drawn), the inhibition was 4.07%.

As to `O=C(/C=C/c1ccc(Cl)c(Cl)c1)NCCCCCN1CCC(NC(=O)Nc2ccc(OC(F)F)cc2)CC1`, the inhibition is -1.59%.

Turning to `CN(C)c1ccc(OCCCCCCOc2ccccc2)cc1`, the inhibition stood at 1.32%.

With `CC(C)c1ccc(NC(S)=NN=Cc2ccccn2)cc1`, the inhibition turned out to be 63.9%.

Turning to `Cc1cc(Nc2ccnc(-c3ccc(Cl)cc3)n2)ccn1`, the inhibition is 7.95%.

Turning to `N#Cc1c(N)nc(SCC(=O)Nc2cc(C(F)(F)F)ccc2Cl)c(C#N)c1-c1cccs1`, the inhibition worked out at 1.06%.

As to `Cc1ccn2cc(-c3ccc(NC(=O)c4ccc(Br)o4)cc3)nc2c1`, the inhibition came to 1.17%.

Consider `COc1ccc2ccccc2c1CON1C(=N)N=C(N)NC1(C)C`, for which the inhibition was determined as 1.59%.

On to `c1ccc(-c2nc(Nc3nc4ccccc4[nH]3)[nH]c2-c2ccccc2)cc1`, for which the inhibition stood at 10.8%.

With `COc1ccccc1CCNc1nccc(N[C@@H](Cc2ccccc2)C(=O)NCc2cccs2)n1`, the inhibition was 1.78%.

Regarding `Cc1ccccc1NC(=S)NC1CCN(CCCCCNC(=O)/C=C/c2ccc(Cl)c(Cl)c2)CC1`, the inhibition worked out at 5.52%.

On to `CN1CCCN(Cc2ccc(-c3ccc(NC(=O)c4cccc(C#N)c4)cc3)cc2)CC1`, for which the inhibition worked out at 2.3%.

For `Cc1nn(CCOC(=O)NC(NCC2COc3ccccc3O2)C(Cl)(Cl)Cl)cc1[N+](=O)[O-]` (stereo not drawn), the inhibition was found to be 0.33%.

As for `CCOc1cccc(C(=O)Nc2cccc(CN3CCCN(Cc4ccc(O)cc4)CC3)c2)c1`, the inhibition was found to be 3.17%.

On to `COc1ccc2nccc(N3CCC(CCNCc4ccc5c(n4)NC(=O)CO5)CC3)c2c1`, for which the inhibition amounted to 1.72%.

On to `O=C(NCC1CCC1)c1cnc(Nc2cccc(Cl)c2)nc1N1CCC1`, for which the inhibition is 14.5%.

As for `COc1cccc(CNC(=O)c2ccnc(-c3cccc(CN(C)C4CCN(C)CC4)c3)c2)c1`, the inhibition is -0.04%.

`Cc1cnc(-c2ccc(NC(=O)c3coc4ccc(N5CC(C)N(C)C(C)C5)cc34)cc2)o1` (stereo not drawn): the inhibition was -0.6%.

In another assay the target is Hexose transporter 1 (Plasmodium falciparum) (UniProt O97467). The assay is described as follows: ST_JUDE_LEISH: Cytotoxicity at 2uM final concentration against transgenic Leishmania Mexicana promastigotes LmPfHT that are glucose transport deficient and complemented with the Plasmodium falciparum hexose transporter. Activity is measured by DNA content using SYBR green in vitro. The class given is functional.
Consider `CC(C)(CNCc1ccc(C(F)(F)F)cc1)c1nc(-c2ccnc(N)n2)c(-c2ccc(Cl)c(O)c2)[nH]1`, for which the inhibition turned out to be 0.51%.

As to `Cc1[nH]c(C)c(-c2ccc(-c3ccc(OC(F)(F)F)cc3)nc2)c(=O)c1Cl`, the inhibition was -0.29%.

Consider `Cc1ccccc1Nc1nc(NCCc2ccccc2)nc2ccccc12`, for which the inhibition came out at 37.4%.

In the case of `COc1ccc(C=NNc2ccnc3cc(F)c(C)cc23)c2ccccc12`, the inhibition was found to be 8.43%.

On to `CCOC(=O)c1cn(CC)c2cc(N(C)CCc3ccc(OC)c(OC)c3)c(F)cc2c1=O`, for which the inhibition stood at 1.21%.

In the case of `COc1ccc(C)c(Nc2ccnc(Nc3cccc(-c4nc5ccccc5[nH]4)c3)n2)c1`, the inhibition stood at 1.79%.

For `COc1ccc2c(N/N=C/c3ccccc3[N+](=O)[O-])cc(C)nc2c1`, the inhibition came to 2.75%.

In the case of `CC(C)CN1CCCN(Cc2cccc(NC(=O)c3cc4ccccc4s3)c2)CC1`, the inhibition was -0.28%.

Regarding `Cc1nc2nc(N)nc(N)c2c(C)c1Cc1ccc(Cl)cc1`, the inhibition came out at 43.3%.

On to `Cc1cc(N2CCN(C)CC2)nc2ccc(NC(=O)c3cccc(N(C)C)c3)cc12`, for which the inhibition stood at 7.99%.

As to `c1ccc(-n2cncn2)cc1`, the inhibition is 1.47%.

In the case of `OC(CNCc1ccccc1Oc1ccccc1)c1cccc(C(F)(F)F)c1` (stereo not drawn), the inhibition was determined as 2.2%.

As for `O=S(=O)(NCCN1CCCC1)c1ccc(-c2ccc(CNCc3ccc(F)cc3)cc2)cc1`, the inhibition was determined as 6.71%.

For `Cc1ccc(-c2nnc3c4ccccc4c(C)nn23)cc1S(=O)(=O)N1CCN(CCO)CC1`, the inhibition amounted to 0.96%.

With `C=CCn1c(Sc2ccc(C#N)c([N+](=O)[O-])c2)nnc1-c1ccc(OC)cc1`, the inhibition was 6.95%.

For the compound `COc1ccc2c(=O)ccn(CCN3CCC(NCc4ccc5c(n4)NC(=O)CS5)CC3)c2c1`, the inhibition is 2.3%.

Turning to `COc1cc2nc(NCc3cccc(CNC(=O)c4ccc(-c5ccc(C(C)=O)cc5)cc4)c3)nc(N)c2cc1OC`, the inhibition was -0.03%.

Turning to `Cc1cc(N[C@@H](CC(C)C)C(=O)NCCc2ccccc2)nc(NCC2CCCCC2)n1`, the inhibition is 6.23%.

Take `COc1cc(OC)cc(-c2nn(-c3ccc([N+](=O)[O-])cc3Cl)c(=S)n2CC2CCCO2)c1` (stereo not drawn): the inhibition is -3.05%.

In the case of `Nc1ncnc2occ(-c3ccc(NC(=O)Nc4cc(C(F)(F)F)ccc4F)cc3)c12`, the inhibition was determined as 2.93%.

As for `COc1ccc(C(=O)C2CC2CN(C)CC(O)c2cc(C)c(OC)cc2C)cc1` (stereo not drawn), the inhibition was found to be 7.67%.

With `O=c1cc(NCCCNC2CCCc3c2ccc2ccccc32)[nH]c2ccccc12` (stereo not drawn), the inhibition turned out to be 4.85%.

Regarding `O=C(/C=C/c1ccc(Cl)c(Cl)c1)NCCCCCN1CCC(NC(=O)Nc2ccc(OC(F)F)cc2)CC1`, the inhibition was -0.5%.

`CN(C)c1ccc(OCCCCCCOc2ccccc2)cc1`: the inhibition was determined as 1.77%.

Take `CC(C)c1ccc(NC(S)=NN=Cc2ccccn2)cc1`: the inhibition was determined as 88.5%.

Regarding `Cc1cc(Nc2ccnc(-c3ccc(Cl)cc3)n2)ccn1`, the inhibition turned out to be 8.43%.

With `N#Cc1c(N)nc(SCC(=O)Nc2cc(C(F)(F)F)ccc2Cl)c(C#N)c1-c1cccs1`, the inhibition came out at 0.77%.

Take `Cc1ccn2cc(-c3ccc(NC(=O)c4ccc(Br)o4)cc3)nc2c1`: the inhibition was 2.74%.

Regarding `COc1ccc2ccccc2c1CON1C(=N)N=C(N)NC1(C)C`, the inhibition was found to be 1.46%.

For `c1ccc(-c2nc(Nc3nc4ccccc4[nH]3)[nH]c2-c2ccccc2)cc1`, the inhibition was 6.74%.

On to `COc1ccccc1CCNc1nccc(N[C@@H](Cc2ccccc2)C(=O)NCc2cccs2)n1`, for which the inhibition was 1.77%.

Consider `Cc1ccccc1NC(=S)NC1CCN(CCCCCNC(=O)/C=C/c2ccc(Cl)c(Cl)c2)CC1`, for which the inhibition was determined as 4.69%.

Take `CN1CCCN(Cc2ccc(-c3ccc(NC(=O)c4cccc(C#N)c4)cc3)cc2)CC1`: the inhibition was 0.34%.

As to `Cc1nn(CCOC(=O)NC(NCC2COc3ccccc3O2)C(Cl)(Cl)Cl)cc1[N+](=O)[O-]` (stereo not drawn), the inhibition is -0.07%.

`CCOc1cccc(C(=O)Nc2cccc(CN3CCCN(Cc4ccc(O)cc4)CC3)c2)c1`: the inhibition is 3.14%.

`COc1ccc2nccc(N3CCC(CCNCc4ccc5c(n4)NC(=O)CO5)CC3)c2c1`: the inhibition was 5.22%.

Take `O=C(NCC1CCC1)c1cnc(Nc2cccc(Cl)c2)nc1N1CCC1`: the inhibition was found to be 12.8%.

Take `COc1cccc(CNC(=O)c2ccnc(-c3cccc(CN(C)C4CCN(C)CC4)c3)c2)c1`: the inhibition was -0.18%.

On to `Cc1cnc(-c2ccc(NC(=O)c3coc4ccc(N5CC(C)N(C)C(C)C5)cc34)cc2)o1` (stereo not drawn), for which the inhibition came out at 1.55%.
